Measurements from PubChem BioAssay (EPA / NIEHS).
Inconclusive results are not listed. The source made the active and inactive calls. Rule for the calls: active = hit-call score of the fitted dose curve at least 0.9, where 1 is the maximum; inconclusive = response in the unintended direction; inactive = score below 0.9.

Key:
[1] = biological target: human Beta-secretase (BACE), BACE1 (gene 23621) (UniProt P56817); assay: NVS_ENZ_hBACE: NovaScreen (NVS) Enzymatic Assay for human Beta-secretase (BACE) (AID 2283140);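 note: hits are inhibitors that reduce fluorescent substrate signal versus DMSO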
human Beta-secretase (BACE), BACE1 (gene 23621), sequence (P56817 whole entry, looked up): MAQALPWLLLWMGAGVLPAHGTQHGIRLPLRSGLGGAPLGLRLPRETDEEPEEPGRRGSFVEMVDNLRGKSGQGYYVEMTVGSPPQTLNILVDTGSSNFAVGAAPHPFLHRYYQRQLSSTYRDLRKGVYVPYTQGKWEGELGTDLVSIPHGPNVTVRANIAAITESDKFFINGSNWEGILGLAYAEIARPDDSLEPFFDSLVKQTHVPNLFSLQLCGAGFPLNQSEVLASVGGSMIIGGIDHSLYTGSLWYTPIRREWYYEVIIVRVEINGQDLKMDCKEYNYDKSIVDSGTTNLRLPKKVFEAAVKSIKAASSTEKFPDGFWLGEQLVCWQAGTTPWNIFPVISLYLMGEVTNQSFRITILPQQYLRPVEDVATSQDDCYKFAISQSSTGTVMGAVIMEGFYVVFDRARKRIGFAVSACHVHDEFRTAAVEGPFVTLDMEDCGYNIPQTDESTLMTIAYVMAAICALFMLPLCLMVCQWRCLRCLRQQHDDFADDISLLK
Description: NVS_ENZ_hBACE is a biochemical, single-readout assay that uses extracted gene-proteins from SF9 in a cell-free assay. Measurements were taken 1 hour after chemical dosing in a 96-well plate.NVS_ENZ_hBACE is one of one assay component(s) measured or calculated from the NVS_ENZ_hBACE assay. It is designed to make measurements of enzyme activity, a form of enzyme reporter, as detected with fluorescence intensity signals by Fluorescence technology.Data from the assay component NVS_ENZ_hBACE was analyzed into 1 assay endpoint. This assay endpoint, NVS_ENZ_hBACE, was analyzed in the positive analysis fitting direction relative to DMSO as the negative control and baseline of activity. Using a type of enzyme reporter, loss-of-signal activity can be used to understand changes in the enzymatic activity as they relate to the gene BACE1. Furthermore, this assay endpoint can be referred to as a primary readout, because […]. To generalize the intended target to other relatable targets, this assay endpoint is annotated to the protease intended target family, where the subfamily is aspartate protease.
Binding assays used specific radioligands (tritiated, iodinated) with non-radioactive competitive displacement ligands in agonist or antagonist protocols (as indicated) and various reference compounds and inhibitors to titrate specific binding to receptors and transporters. Most enzyme assays (CYPs, kinases, phosphatases, proteases, HDACs) used recombinant protein and specific substrates (fluorescence mostly, some colorimetric and radioactive) and inhibitors, followed by a biochemical separation of substrate and product. All assays for the biochemical HTS were initially run in duplicate at a single concentration (10 uM for CYP450 assays and 25 uM for all others). […] Each assay was run with positive and negative controls, and concurrent controls on every plate. The follow-up (secondary) screen tested active chemical-pairs in concentration series, as well as a few additional assays not tested in the primary screen, some selected negative inactives, and several cases re-run in the concentration series for confirmatory purposes.

[2] = biological target: human Matrix Metalloproteinase-9 (MMP9), MMP9 (gene 4318) (UniProt P14780); assay: NVS_ENZ_hMMP9: NovaScreen (NVS) Enzymatic Assay for human Matrix Metalloproteinase-9 (MMP9) (AID 2283190);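 note: cell-free recombinant MMP9 protease activity read by fluorescent substrate signal; active means inhibition seen as loss of fluorescence signal versus DMSO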
human Matrix Metalloproteinase-9 (MMP9), MMP9 (gene 4318), sequence (P14780 whole entry, looked up): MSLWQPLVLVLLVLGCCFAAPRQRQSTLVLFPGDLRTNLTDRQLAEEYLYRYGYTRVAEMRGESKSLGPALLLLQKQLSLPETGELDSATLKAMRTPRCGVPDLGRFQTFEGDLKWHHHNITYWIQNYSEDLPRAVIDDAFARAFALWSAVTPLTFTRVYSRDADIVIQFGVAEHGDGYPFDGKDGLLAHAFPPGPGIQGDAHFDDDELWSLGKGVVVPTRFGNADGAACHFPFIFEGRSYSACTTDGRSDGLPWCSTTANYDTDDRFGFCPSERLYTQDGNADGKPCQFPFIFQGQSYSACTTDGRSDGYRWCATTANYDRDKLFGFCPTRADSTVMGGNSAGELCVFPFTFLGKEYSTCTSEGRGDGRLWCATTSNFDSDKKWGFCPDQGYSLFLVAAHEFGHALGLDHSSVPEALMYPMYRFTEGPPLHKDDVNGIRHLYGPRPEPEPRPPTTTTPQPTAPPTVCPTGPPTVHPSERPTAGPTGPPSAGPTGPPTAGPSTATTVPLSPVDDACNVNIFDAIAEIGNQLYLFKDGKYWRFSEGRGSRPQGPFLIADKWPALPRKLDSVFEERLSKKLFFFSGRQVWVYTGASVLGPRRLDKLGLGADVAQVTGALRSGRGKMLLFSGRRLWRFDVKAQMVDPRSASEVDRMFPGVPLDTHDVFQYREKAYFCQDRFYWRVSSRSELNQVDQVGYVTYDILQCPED
Outline: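 Screening concentration 25 uM, duplicate wells, then dose series for confirmation. Cell-free enzymatic reaction measured by fluorescence intensity 1 h post-dosing; decreased signal versus DMSO taken as activity.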

[3] = biological target: human Caspase 5 (CASP5), CASP5 (gene 838) (UniProt P51878); assay: NVS_ENZ_hCASP5: NovaScreen (NVS) Enzymatic Assay for human Caspase 5 (CASP5) (AID 2283137)
human Caspase 5 (CASP5), CASP5 (gene 838), sequence (P51878 whole entry, looked up): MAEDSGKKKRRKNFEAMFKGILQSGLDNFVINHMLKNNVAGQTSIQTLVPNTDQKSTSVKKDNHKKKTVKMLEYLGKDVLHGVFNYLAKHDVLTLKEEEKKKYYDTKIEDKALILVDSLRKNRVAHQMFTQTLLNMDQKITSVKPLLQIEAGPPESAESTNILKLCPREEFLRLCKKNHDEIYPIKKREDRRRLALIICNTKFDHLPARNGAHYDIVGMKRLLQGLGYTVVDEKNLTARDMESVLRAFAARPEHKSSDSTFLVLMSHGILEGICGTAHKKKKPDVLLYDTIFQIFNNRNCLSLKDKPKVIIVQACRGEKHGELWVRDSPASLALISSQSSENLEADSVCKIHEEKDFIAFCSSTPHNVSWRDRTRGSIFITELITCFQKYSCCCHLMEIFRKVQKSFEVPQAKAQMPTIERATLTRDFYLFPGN
Outline: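 Recombinant E. coli-expressed human caspase 5 in a cell-free enzyme assay; fluorescence intensity read 2 hours after chemical dosing. Single-concentration duplicate screen at 25 uM, then concentration-response up to 50 uM for hits; DMSO negative control.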

[4] = biological target: human Ephrin type-A Receptor 1 (EphA1), EPHA1 (gene 2041) (UniProt P21709); assay: NVS_ENZ_hEphA1: NovaScreen (NVS) Enzymatic Assay for human Ephrin type-A Receptor 1 (EphA1) (AID 2283158);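 note: activity is signal loss versus DMSO meaning EphA1 kinase inhibition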
human Ephrin type-A Receptor 1 (EphA1), EPHA1 (gene 2041), sequence (P21709 whole entry, looked up): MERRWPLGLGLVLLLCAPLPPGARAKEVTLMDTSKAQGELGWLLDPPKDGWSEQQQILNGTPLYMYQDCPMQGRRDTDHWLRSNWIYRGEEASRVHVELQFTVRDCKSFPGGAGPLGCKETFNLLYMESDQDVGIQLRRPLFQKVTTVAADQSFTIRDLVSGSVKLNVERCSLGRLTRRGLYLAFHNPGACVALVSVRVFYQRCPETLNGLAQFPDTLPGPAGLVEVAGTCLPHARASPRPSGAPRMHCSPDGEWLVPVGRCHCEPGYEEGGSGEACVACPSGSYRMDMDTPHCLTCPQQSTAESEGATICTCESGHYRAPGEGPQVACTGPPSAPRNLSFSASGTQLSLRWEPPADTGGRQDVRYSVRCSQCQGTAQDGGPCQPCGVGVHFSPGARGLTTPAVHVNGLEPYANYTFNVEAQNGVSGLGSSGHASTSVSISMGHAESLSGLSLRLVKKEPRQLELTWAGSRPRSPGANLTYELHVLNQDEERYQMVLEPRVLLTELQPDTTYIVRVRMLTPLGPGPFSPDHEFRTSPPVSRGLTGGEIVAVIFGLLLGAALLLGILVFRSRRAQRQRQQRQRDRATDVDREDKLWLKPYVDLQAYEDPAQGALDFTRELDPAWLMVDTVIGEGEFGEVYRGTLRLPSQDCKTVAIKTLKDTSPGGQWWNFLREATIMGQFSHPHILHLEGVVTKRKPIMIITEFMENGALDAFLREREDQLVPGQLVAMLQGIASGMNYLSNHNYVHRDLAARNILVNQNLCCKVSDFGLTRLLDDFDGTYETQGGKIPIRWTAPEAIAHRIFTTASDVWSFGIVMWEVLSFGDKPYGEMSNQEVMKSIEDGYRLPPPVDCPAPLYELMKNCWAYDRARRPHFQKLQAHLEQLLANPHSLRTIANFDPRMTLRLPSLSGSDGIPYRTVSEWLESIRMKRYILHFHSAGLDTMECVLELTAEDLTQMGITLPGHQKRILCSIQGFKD
Outline: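 Cell-free kinase activity with recombinant protein, 1 hour after dosing; product separated by electrophoretic mobility shift, fluorescence read. Primary screen at 25 uM in duplicate; hits run as concentration-response up to 50 uM, relative to DMSO.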

[5] = biological target: Cytochrome P450 2C19 (Homo sapiens) (UniProt P33261); assay: NVS_ADME_hCYP2C19: NovaScreen (NVS) CYP450-related Enzyme Activity (ADME) Assay for human CYP2C19 (AID 2283113);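 for AC50: potency for inhibition seen as loss of fluorescent signal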
Outline: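 Cell-free recombinant human CYP2C19 from insect cells, fluorescent substrate; activity read by fluorescence intensity 1 h after dosing. Primary screen in duplicate at 10 uM; actives retested in concentration series. Signal loss versus acetonitrile negative control.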

[6] = biological target: human Esterase Plasma (ES), BCHE (gene 590) (UniProt P06276); assay: NVS_ENZ_hES: NovaScreen (NVS) Enzymatic Assay for human Esterase Plasma (ES) (AID 2283157)
Outline: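 Cell-free enzyme assay using esterase extracted from human plasma; colorimetric absorbance read 0.25 hour after dosing. Single-concentration duplicate screen at 25 uM, then concentration-response up to 50 uM; loss of signal scored against DMSO baseline.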

[7] = biological target: human Phosphoinositide 3-kinase alpha (PI3Ka), PIK3CA (gene 5290) (UniProt P42336); assay: NVS_ENZ_hPI3Ka: NovaScreen (NVS) Enzymatic Assay for human Phosphoinositide 3-kinase alpha (PI3Ka) (AID 2283196)
human Phosphoinositide 3-kinase alpha (PI3Ka), PIK3CA (gene 5290), sequence (P42336 whole entry, looked up): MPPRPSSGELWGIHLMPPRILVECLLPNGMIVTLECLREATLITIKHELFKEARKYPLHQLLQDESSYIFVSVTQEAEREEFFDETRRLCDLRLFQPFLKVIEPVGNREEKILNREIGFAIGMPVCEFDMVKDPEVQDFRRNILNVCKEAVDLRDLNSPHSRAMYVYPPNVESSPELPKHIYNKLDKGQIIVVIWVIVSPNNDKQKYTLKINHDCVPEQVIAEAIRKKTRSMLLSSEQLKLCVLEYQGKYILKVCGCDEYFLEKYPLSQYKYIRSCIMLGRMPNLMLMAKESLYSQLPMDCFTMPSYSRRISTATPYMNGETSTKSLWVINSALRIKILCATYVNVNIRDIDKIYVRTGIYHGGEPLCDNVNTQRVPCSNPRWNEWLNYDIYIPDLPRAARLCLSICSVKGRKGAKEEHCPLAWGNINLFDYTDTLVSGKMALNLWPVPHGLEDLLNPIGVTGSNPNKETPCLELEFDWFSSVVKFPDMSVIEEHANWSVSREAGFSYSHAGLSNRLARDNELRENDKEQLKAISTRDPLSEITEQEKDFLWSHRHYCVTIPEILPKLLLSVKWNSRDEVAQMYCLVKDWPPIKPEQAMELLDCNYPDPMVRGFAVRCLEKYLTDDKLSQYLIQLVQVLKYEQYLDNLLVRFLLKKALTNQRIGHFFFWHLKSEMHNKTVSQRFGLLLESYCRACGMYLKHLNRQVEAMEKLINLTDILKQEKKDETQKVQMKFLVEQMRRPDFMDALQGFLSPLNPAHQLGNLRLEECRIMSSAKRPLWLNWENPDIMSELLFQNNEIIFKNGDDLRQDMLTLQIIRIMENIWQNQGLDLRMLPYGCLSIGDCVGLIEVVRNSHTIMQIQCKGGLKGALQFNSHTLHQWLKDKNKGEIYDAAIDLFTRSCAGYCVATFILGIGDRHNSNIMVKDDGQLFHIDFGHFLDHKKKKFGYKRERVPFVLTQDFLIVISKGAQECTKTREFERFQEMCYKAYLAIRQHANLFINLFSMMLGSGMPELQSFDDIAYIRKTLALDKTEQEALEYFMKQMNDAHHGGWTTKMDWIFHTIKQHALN
Outline: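 Duplicate single-point screen (25 uM), then singleton dose-response (max 50 uM) for compounds meeting the threshold. Cell-free kinase reaction, 1 h; fluorescent mobility-shift readout.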

[8] = biological target: human Dual Specificity Protein Phosphatase 3 (DUSP3), DUSP3 (gene 1845) (UniProt P51452); assay: NVS_ENZ_hDUSP3: NovaScreen (NVS) Enzymatic Assay for human Dual Specificity Protein Phosphatase 3 (DUSP3) (AID 2283152);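 note: phosphatase activity of recombinant human DUSP3 on a fluorogenic substrate without cells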
human Dual Specificity Protein Phosphatase 3 (DUSP3), DUSP3 (gene 1845), sequence (P51452 whole entry, looked up): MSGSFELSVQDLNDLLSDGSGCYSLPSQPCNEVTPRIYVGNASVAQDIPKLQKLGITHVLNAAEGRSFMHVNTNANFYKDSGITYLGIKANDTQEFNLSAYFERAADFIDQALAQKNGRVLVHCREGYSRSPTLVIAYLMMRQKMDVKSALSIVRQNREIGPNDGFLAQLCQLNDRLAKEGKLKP
Outline: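 Cell-free assay with recombinant human DUSP3 and fluorogenic substrate, read by fluorescence intensity. Primary screen ran duplicate at 25 uM; actives followed up in concentration series; loss of signal versus DMSO scored.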

[9] = biological target: human Phosphodiesterase 10 (PDE10), PDE10A (gene 10846) (UniProt Q9Y233); assay: NVS_ENZ_hPDE10: NovaScreen (NVS) Enzymatic Assay for human Phosphodiesterase 10 (PDE10) (AID 2283195)
human Phosphodiesterase 10 (PDE10), PDE10A (gene 10846), sequence (Q9Y233 whole entry, looked up): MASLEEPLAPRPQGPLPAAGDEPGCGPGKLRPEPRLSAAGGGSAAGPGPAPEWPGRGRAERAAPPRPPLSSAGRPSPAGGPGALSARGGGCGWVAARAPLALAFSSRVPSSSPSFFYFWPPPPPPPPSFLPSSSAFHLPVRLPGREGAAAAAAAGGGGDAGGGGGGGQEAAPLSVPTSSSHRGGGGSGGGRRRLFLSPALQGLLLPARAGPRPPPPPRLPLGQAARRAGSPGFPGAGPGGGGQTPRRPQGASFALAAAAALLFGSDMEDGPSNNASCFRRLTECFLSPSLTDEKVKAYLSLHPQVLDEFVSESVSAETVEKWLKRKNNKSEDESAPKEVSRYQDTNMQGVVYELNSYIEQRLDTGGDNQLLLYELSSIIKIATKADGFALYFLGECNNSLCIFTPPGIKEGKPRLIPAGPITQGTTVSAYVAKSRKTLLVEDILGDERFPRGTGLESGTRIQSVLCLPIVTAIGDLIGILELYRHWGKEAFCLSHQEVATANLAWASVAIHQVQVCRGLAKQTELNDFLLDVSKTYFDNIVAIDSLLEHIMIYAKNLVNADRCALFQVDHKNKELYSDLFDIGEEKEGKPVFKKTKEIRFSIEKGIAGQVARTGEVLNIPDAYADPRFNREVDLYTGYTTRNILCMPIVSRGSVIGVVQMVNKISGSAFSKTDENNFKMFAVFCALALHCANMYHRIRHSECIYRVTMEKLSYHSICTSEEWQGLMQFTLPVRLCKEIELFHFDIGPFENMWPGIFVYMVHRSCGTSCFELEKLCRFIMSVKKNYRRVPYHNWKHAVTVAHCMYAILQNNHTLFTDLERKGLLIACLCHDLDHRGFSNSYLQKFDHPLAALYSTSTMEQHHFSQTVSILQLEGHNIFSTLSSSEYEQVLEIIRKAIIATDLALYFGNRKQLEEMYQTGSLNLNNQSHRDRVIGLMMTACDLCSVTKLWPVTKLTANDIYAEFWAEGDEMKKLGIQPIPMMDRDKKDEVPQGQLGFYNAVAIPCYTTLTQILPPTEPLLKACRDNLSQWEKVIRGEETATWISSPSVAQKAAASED
Outline: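 Fluorescence/mobility-shift readout of PDE10A enzyme activity, taken 1 h post-dosing. Primary screen in duplicate at 25 uM; actives (e.g. ≥30% inhibition) retested as singleton concentration-response, top concentration 50 uM.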

[10] = biological target: human Protein Tyrosine Phosphatase Non-receptor Type 6 (PTPN6), PTPN6 (gene 5777) (UniProt P29350); assay: NVS_ENZ_hPTPN6: NovaScreen (NVS) Enzymatic Assay for human Protein Tyrosine Phosphatase Non-receptor Type 6 (PTPN6) (AID 2283210)
Description: NVS_ENZ_hPTPN6 is a biochemical, single-readout assay that uses extracted gene-proteins from SF9 in a cell-free assay. Measurements were taken 1.33 hours after chemical dosing in a 384-well plate.NVS_ENZ_hPTPN6 is one of one assay component(s) measured or calculated from the NVS_ENZ_hPTPN6 assay. It is designed to make measurements of enzyme activity, a form of enzyme reporter, as detected with fluorescence intensity signals by Fluorescence and electrophoretic mobility shift technology.Data from the assay component NVS_ENZ_hPTPN6 was analyzed into 1 assay endpoint. This assay endpoint, NVS_ENZ_hPTPN6, was analyzed in the positive analysis fitting direction relative to DMSO as the negative control and baseline of activity. Using a type of enzyme reporter, loss-of-signal activity can be used to understand changes in the enzymatic activity as they relate to the gene PTPN6. Furthermore, this assay endpoint can be referred to as a primary readout, because this assay has produced multiple assay endpoints where this one serves a enzymatic activity function. To generalize the intended target to other relatable targets, this assay endpoint is annotated to the phosphatase intended target family, where the subfamily is non-receptor tyrosine phosphatase. […]

With Cc1ccc(Nc2ccc(O)c3c2C(=O)c2ccccc2C3=O)cc1 the AC50 [1] was 6.25 µM (active) and the AC50 [2] was 2.18 µM (active).

In the case of Nc1cc(N)cc(C(=O)O)c1, the AC50 [3] is reported as 19.9 µM (active).

In the case of CC1COc2ccccc2N1C(=O)C(Cl)Cl (centres undefined), the outcome [4] is reported as “inactive”.

CCCCO was tested, and the outcome [4] was “inactive”.

In the case of CCn1c2ccccc2c2cc(N)ccc21, the AC50 [5] is reported as 2.03 µM (active), the AC50 [6] is reported as 27.1 µM (active) and the AC50 [4] is reported as 19.3 µM (active). The AC50 [7] was 9.32 µM (active).

For N#Cc1ccccc1, the outcome [1] was “inactive” and the outcome [7] was “inactive”.

S=C(S)NCCNC(=S)S was tested, and the AC50 [8] was 0.161 µM (active).

In the case of COC(=O)c1ccc(C)cc1, the outcome [1] is reported as “inactive” and the outcome [7] is reported as “inactive”.

With CC(CCO)CCCC(C)(C)O (centres undefined) the outcome [4] was “inactive”.

For Nc1ccc(F)c([N+](=O)[O-])c1, the AC50 [5] was 0.0662 µM (active).

In the case of O=C1OC2(c3cc(Br)c(O)c(Br)c3Oc3c2cc(Br)c(O)c3Br)c2c(Cl)c(Cl)c(Cl)c(Cl)c21, the AC50 [5] is reported as 0.196 µM (active), the AC50 [3] is reported as 0.552 µM (active) and the AC50 [8] is reported as 6.67 µM (active). For the same compound, the outcome [6] was “inactive” and the AC50 [7] was 1.86 µM (active).

In the case of CC(C)[C@H]1CC[C@@H](C)CC1=O, the outcome [4] is reported as “inactive”.

For CCCCC/C=C/C=C/C=O, the AC50 [3] was 0.627 µM (active), the AC50 [1] was 25 µM (active) and the AC50 [8] was 9.31 µM (active). For the same compound, the outcome [4] was “inactive”, the AC50 [2] was 25 µM (active) and the outcome [9] was “inactive”. For the same compound, the outcome [7] was “inactive”.

With CC(=O)O[C@]1(C(C)=O)CC[C@H]2[C@@H]3C[C@H](C)C4=CC(=O)CC[C@]4(C)[C@H]3CC[C@@]21C the AC50 [5] was 2.5 µM (active) and the outcome [2] was “inactive”.

For CC(C)[C@@H]1CC[C@@H](C)CC1=O, the outcome [4] was “inactive”.

With O=P(c1ccccc1)(c1ccccc1)c1ccccc1 the AC50 [5] was 0.0121 µM (active).

In the case of O=C=NC1CCC(CC2CCC(N=C=O)CC2)CC1 (centres undefined), the AC50 [1] is reported as 8.32 µM (active), the AC50 [2] is reported as 2.17 µM (active) and the outcome [9] is reported as “inactive”. The outcome [7] was “inactive”.

For CCO[Si](CCCS)(OCC)OCC, the outcome [4] was “inactive”, the AC50 [2] was 1.65 µM (active) and the AC50 [9] was 32.1 µM (active). For the same compound, the outcome [7] was “inactive”.

With CC1(C)[C@H]2CC[C@]1(C)[C@H](O)C2 the outcome [4] was “inactive”.

c1ccc2sc(SN(C3CCCCC3)C3CCCCC3)nc2c1 was tested, and the outcome [5] was “inactive”.

CC(C)Oc1ccccc1O was tested, and the outcome [4] was “inactive”.

For c1ccc2c(c1)c1cccc3ccc4cccc2c4c31, the outcome [9] was “inactive”.

With O=C(O)c1ccc([N+](=O)[O-])cc1 the outcome [10] was “inactive”.

With C#C[C@]1(O)CC[C@H]2[C@@H]3CCC4=Cc5oncc5C[C@]4(C)[C@H]3CC[C@@]21C the outcome [4] was “inactive”, the outcome [9] was “inactive” and the outcome [7] was “inactive”.

OCC(CO)(CO)COCC(CO)(CO)CO was tested, and the outcome [4] was “inactive” and the AC50 [9] was 23.1 µM (active).

CC1CCC2CC1C2(C)C (centres undefined) was tested, and the AC50 [4] was 21.3 µM (active), the outcome [9] was “inactive” and the AC50 [7] was 1.82 µM (active).

Cc1c(Cl)c(=O)oc2cc(O)ccc12 was tested, and the AC50 [9] was 0.582 µM (active).

In the case of CC(=O)OCc1ccc2c(c1)OCO2, the AC50 [4] is reported as 8.23 µM (active) and the outcome [9] is reported as “inactive”.

In the case of Nc1cc([N+](=O)[O-])ccc1Cl, the outcome [9] is reported as “inactive”.

With COC(=O)OC the outcome [4] was “inactive”, the outcome [9] was “inactive” and the outcome [7] was “inactive”.

CC1CCC(C(C)CS)CC1S (centres undefined) was tested, and the AC50 [2] was 0.997 µM (active).

In the case of CCCCCCCCC, the AC50 [2] is reported as 25 µM (active).

In the case of Clc1ccc(Cl)c(Cl)c1Cl, the AC50 [2] is reported as 6.22 µM (active).

COc1cc2ncnc(Nc3cccc(Cl)c3)c2cc1OC was tested, and the outcome [4] was “inactive” and the AC50 [9] was 2.52 µM (active).

In the case of CC1(C)[C@H](C(=O)OCc2cccc(Oc3ccccc3)c2)[C@@H]1C=C(Cl)Cl, the outcome [9] is reported as “inactive”.

Cc1ccc2ccccc2n1 was tested, and the outcome [4] was “inactive” and the AC50 [9] was 9.74 µM (active).

In the case of CCc1c(C)cc(N)c(CC)c1N, the outcome [9] is reported as “inactive”.

For CNC[C@H](O)c1cccc(O)c1, the AC50 [2] was 10.6 µM (active).

With O=[N+]([O-])c1cc(C(F)(F)F)ccc1Cl the outcome [4] was “inactive” and the AC50 [9] was 35 µM (active).

With CC(=O)/C=C/C1=C(C)CCCC1(C)C the outcome [7] was “inactive”.

For OC1C(O)C(O)C(O)C(O)C1O (centres undefined), the outcome [4] was “inactive” and the outcome [9] was “inactive”.

With CCCCC(CC)COCCC#N (centres undefined) the outcome [9] was “inactive” and the outcome [7] was “inactive”.

In the case of CC(=O)OCCOC(C)=O, the AC50 [2] is reported as 14.9 µM (active).
